Bioassay records from PubChem.
Compounds with a hit are over-represented: about 21% of the library has one in this group of screens.
TDP1 cell noCPT = qHTS for Inhibitors of human tyrosyl-DNA phosphodiesterase 1 (TDP1): qHTS in cells in absence of CPT; AID 686978, 2013; Potency, µM (doses to about 46.2 µM), for inactives: top-dose activity change, negative = growth inhibition, usual class: inhibitors; actives 15% (n = 420,000); DT40 Tdp1-/- hTDP1 cells, no CPT, ATP luminescence, 48 h; further: potency means the concentration at half of the fitted maximal effect; on the % scale 0 is the no-effect control and ±100 the full control effect; nearly all actives have a fitted effect of over 55% in size
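A cellular qHTS used chicken DT40 cells lacking endogenous Tdp1 but carrying stably transfected human TDP1. Compounds were applied without camptothecin, and cell growth kinetics were judged by ATP-dependent luminescence after ≥48 hr.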
D3 ag = qHTS of D3 Dopamine Receptor Agonist: qHTS | max activation, % | AID 652048, 2013 | actives 0.58% (n = 410,000) | D(3) dopamine receptor (Homo sapiens), P35462 | D3R DiscoveRx beta-arrestin cells, luminescence, 90 min; in the data active means max activation above about 30%; further: 0% is about no effect
Target sequence (P35462 whole entry, looked up): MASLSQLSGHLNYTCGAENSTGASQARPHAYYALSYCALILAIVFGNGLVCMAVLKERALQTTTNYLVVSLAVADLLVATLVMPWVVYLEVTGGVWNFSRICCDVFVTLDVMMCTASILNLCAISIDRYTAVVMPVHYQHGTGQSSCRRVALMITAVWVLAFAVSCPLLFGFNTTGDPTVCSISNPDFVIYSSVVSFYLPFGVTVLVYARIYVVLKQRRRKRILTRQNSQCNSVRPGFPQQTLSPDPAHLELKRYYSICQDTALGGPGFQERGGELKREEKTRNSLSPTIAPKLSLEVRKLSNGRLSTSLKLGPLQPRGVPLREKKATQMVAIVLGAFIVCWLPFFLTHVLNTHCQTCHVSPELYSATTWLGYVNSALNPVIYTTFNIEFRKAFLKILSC
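Agonist mode: compounds and dopamine controls were applied to plated cells for 90 min at 37 degrees C after an overnight attachment at 1500 cells/well. Luminescent read-out followed 30 - 60 minutes at room temperature with DiscoveRx detection reagent.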
ClpP mod = qHTS Assay for Activators of ClpP; Potency, µM (highest dose often 57.5 µM), for the others: at the highest dose activity change, negative = active; purified B. subtilis ClpP, FRET peptide cleavage, 20 min; ATP-dependent Clp protease proteolytic subunit (Bacillus subtilis (strain 168)), P80244; actives 1.9% (n = 340,000); active means well fitted falling curve with a large enough effect; inconclusive means small, poorly fitted or top-dose-only effect; inactive means no such curve, though single readings can be large or run the other way; further: potency means the concentration at half of the fitted maximal effect; the source files actives as falling curves though it sought activators and does not explain the sign; nearly all actives have a fitted effect of over 65% in size
Target sequence (P80244 whole entry, looked up): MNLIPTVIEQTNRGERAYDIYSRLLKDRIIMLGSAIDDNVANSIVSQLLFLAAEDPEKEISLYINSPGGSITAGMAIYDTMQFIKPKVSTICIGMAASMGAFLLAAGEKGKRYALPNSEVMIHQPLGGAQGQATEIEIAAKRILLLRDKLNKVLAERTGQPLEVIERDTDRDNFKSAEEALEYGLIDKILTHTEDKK
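ClpP 10 microg/mL final, pH 8 Tris/KCl buffer with BSA, glycerol, Tween-20; compound pinned in; FRET-FV substrate; RT 20 min; Ex320/Em430; ΔFRET vs ADEP 5.8 microM, DMSO, no enzyme.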
IL1B secr inh = qHTS for Inhibitors of Inflammasome Signaling: IL-1-beta AlphaLISA Primary Screen; activity change, % at 57.5 µM; actives 4.7% (n = 360,000); AID 743279, 2014; THP-1 LPS/ATP IL-1B secretion, AlphaLISA, 16 h; active compounds read low; in the data active means activity change below about -50%; inconclusive means mostly about -30% to -49%; further: on the % scale 0 is the no-effect control and ±100 the full control effect
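THP-1 cells pretreated 1 hr with compounds (up to 57.5 uM final), then stimulated with LPS (250 ng/mL final) plus ATP (1.25 mM final); secreted IL-1B measured by AlphaLISA after 16 hr, decreased signal indicating inhibition.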
TDP1 cell CPT = qHTS for Inhibitors of human tyrosyl-DNA phosphodiesterase 1 (TDP1): qHTS in cells in presence of CPT; chicken DT40 Tdp1-/-;hTDP1 cells + 20 nM CPT, ATP luminescence, 48 h; Potency, µM (titrated, usually from 46.2 µM), inactives show at the top dose activity change, negative = growth inhibition, actives largely listed as inhibitors; actives 12% (n = 420,000); AID 686979, 2013; further: potency means the concentration at half of the fitted maximal effect; on the % scale 0 is the no-effect control and ±100 the full control effect; nearly all actives have a fitted effect of over 55% in size
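Chicken DT40 Tdp1-/- cells stably complemented with human TDP1 were seeded at 400 cells/well in medium containing 20 nM camptothecin, exposed to pin-transferred compounds, and grown at 37 °C for at least 48 hr. Viability was read as ATP luminescence.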
D3 antag = qHTS of D3 Dopamine Receptor Antagonist: qHTS | AID 652054, 2013 | max response, negative = inhibition, % | D3R cells, DiscoveRx beta-arrestin luminescence, antagonist mode; active compounds read low | D(3) dopamine receptor (Homo sapiens), P35462 | actives 2.5% (n = 360,000); in the data active means max response below about -50%; inconclusive means no clear call, values can overlap the other calls; further: on the % scale 0 is the no-effect control and ±100 the full control effect
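Cells plated overnight at 1500 cells/well, then exposed to library compounds with dopamine controls for 90 minutes at 37 degrees C. DiscoveRx reagent added for 30–60 minutes at room temperature; luminescence read, quantitative HTS format.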
Active calls of the source: *; ? = inconclusive; . = no result shown. Unless noted, the call rests on the fitted dose curve; in most records, active means well fitted inhibition curve with a large enough effect; inconclusive means small, poorly fitted or top-dose-only effect; inactive means flat fitted curve, though single readings scatter.

SMILES | TDP1 cell noCPT | D3 ag | ClpP mod | IL1B secr inh | TDP1 cell CPT | D3 antag
COC(=O)c1cccc(Cn2c(Cl)c(/C=N/NC(=O)c3ccco3)sc2=O)c1 | 9.2µM* | -0.7 | -17.4% | ? | ? | -9.7
CC(C)N(C(=O)CN1CCC(c2nc3ccccc3[nH]2)CC1)C(C)C | -28.3% | 2.0 | -2.9% | -4.0 | -1.6% | -8.5
CCOC(=O)c1cc(-c2cccc([N+](=O)[O-])c2)nc2[nH]c(=O)[nH]c(=O)c12 | 23.1µM* | 2.2 | -0.9% | -25.0 | -17.8% | -0.4
COc1ccc(/C=N/NC(=O)C(=O)NCc2cccnc2)cc1 | 6.2% | 3.1 | . | 0.0 | 20.2% | 1.7
Cc1ccc(C(NC(=O)C2CCN(CCOc3ccccc3)CC2)c2ccccn2)cc1 (configuration not stated) | ? | 7.4 | 0.0% | -54.8* | ? | -69.8*
Cc1ccccc1N=Nc1c(O)[nH]c2ccccc12 | ? | 4.9 | -4.8% | 5.5 | ? | -3.7
CCOc1ccc(OCC)c(NC(=O)CSc2nc3ccccc3c(=O)n2C)c1 | 20.6µM* | 12.2 | 3.5% | 20.4 | 16.4µM* | 17.1
COc1ccc(-c2cc(=O)oc3cc(OC(C)C(=O)NCCCn4ccnc4)ccc23)cc1 (configuration not stated) | 20.6µM* | -4.8 | -8.5% | 51.5 | 18.4µM* | -2.0
Cc1ccc(N2C(=O)c3cccc4c(N5CCN(C)CC5)ccc(c34)C2=O)c2cccnc12 | ? | -15.2 | -0.3% | 35.2 | ? | -22.3
Cc1cc(C)cc(NS(=O)(=O)c2ccc3[nH]c(=O)ccc3c2)c1 | ? | 1.5 | 1.2% | 0.4 | ? | 0.8
CCOC(=O)CN1C(=O)C(C)(C)Oc2ccc(C(=O)Nc3ccccc3OC)cc21 | 23.1µM* | 3.1 | 0.7% | 36.3 | 16.4µM* | -95.3*
Cc1ccc(Cl)cc1NC(=O)COC(=O)CC(C)(C)CC1=NS(=O)(=O)c2ccccc2N1 | 25.9µM* | -1.7 | 2.0% | . | 18.4µM* | .
Cc1noc(C)c1S(=O)(=O)NCCc1csc2nc(-c3ccc(Cl)cc3)nn12 | 11.6µM* | -7.6 | 0.4% | . | 23.1µM* | .
CCC1CCCCN1CCCNC(=O)c1cc2c(Cl)nc3ccc(C)cc3c2s1 (configuration not stated) | 4.61µM* | -14.8 | -2.2% | . | 5.17µM* | .
O=C(Cn1c2ccccc2c2nc3n(c(=O)c21)CCS3)Nc1ccccc1 | ? | 5.3 | 3.8% | -9.2 | 20.6µM* | 14.6
COc1ccc(C2C=C(c3ccccc3)Nc3nc(NS(=O)(=O)c4ccc(Cl)cc4)nn32)cc1 (configuration not stated) | 16.4µM* | 20.0 | 4.1% | . | ? | .
Cc1ccc(-c2nnc(Nc3ccccc3)c3ccccc23)cc1S(=O)(=O)NCc1nc2ccccc2[nH]1 | ? | 5.9 | -15.4% | . | ? | .
CC(C)N1CCC(N2CCN(Cc3cnc(-c4ccccc4)s3)CC2CCO)CC1 (configuration not stated) | -6.4% | 4.3 | . | -13.3 | 1.1% | 2.0
CN(C)CCNc1nc(Oc2ccccc2)c2sccc2n1 | -17.1% | -5.4 | -2.8% | -11.1 | -5.4% | 12.9
Cc1ccnc(NC(=O)C2CCN(S(=O)(=O)c3ccc(Cl)c(C(F)(F)F)c3)CC2)c1 | ? | 2.4 | 31.6µM* | -6.7 | ? | -1.6
Cc1ccccc1Nc1scc(-c2ccc(Cl)cc2)[n+]1-c1ccccc1C | 23.1µM* | -6.7 | -0.5% | -15.3 | 18.4µM* | -13.3
O=C(COC(=O)c1cccs1)Nc1nc(-c2ccccc2)cs1 | ? | 2.1 | 31.6µM* | -5.4 | 2.8% | ?
O=C(NCCN1CCOCC1)c1cc2sccc2n1Cc1ccc(Cl)cc1 | ? | -33.5 | -1.8% | -0.8 | ? | -95.8*
CCOc1cc(CNc2ccc(N3CCCC3)cc2)cc(Cl)c1OC | 3.66µM* | -3.9 | -27.3% | -99.1* | 2.91µM* | -15.3
Cc1nc(SCC(=O)N2CCCCCC2)c2c(=O)n(C)c(=O)n(CC(C)C)c2n1 | 13µM* | -1.0 | 0.9% | -29.3 | ? | 19.5
SMILES | TDP1 cell noCPT | D3 ag | ClpP mod | IL1B secr inh | TDP1 cell CPT | D3 antag
O=C(Nc1ccc([N+](=O)[O-])cc1)Nn1cnnc1 | 3.4% | -2.3 | -2.3% | -1.1 | -23.3% | -27.1
Cc1ccc(C)c(SCC(=O)Nc2ccc(C)c(S(=O)(=O)N3CCOCC3)c2)c1 | 13µM* | -3.6 | 0.4% | -6.0 | 23.1µM* | -13.1
Cc1cc(C)c(C)c(S(=O)(=O)N2CCC(C(=O)N3CCCC3)CC2)c1C | -20.9% | -5.6 | -2.5% | 0.0 | -12.6% | 0.0
CCOC(=O)C1=C(N)Oc2cc(O)ccc2C1c1ccc([N+](=O)[O-])cc1 (configuration not stated) | -16.9% | -10.3 | . | -69.8* | 0.5% | ?
Oc1ccccc1Nc1nc(NCc2ccccc2)c2ccccc2n1 | 11.6µM* | 7.8 | -2.0% | -100.6* | 11.6µM* | 5.1
Nc1ccc(O)c([N+](=O)[O-])c1 | -17.1% | 11.2 | 0.0% | -5.4 | -12.5% | -5.5
CC(C)N1CC(C(=O)Nc2ccc(Cl)cc2Cl)CC1=O (configuration not stated) | 9.4% | 5.9 | -4.0% | -11.0 | -19.5% | 9.9
Cc1noc(C)c1S(=O)(=O)N1CCC(C(=O)O)CC1 | 1.7% | -4.1 | -0.4% | 9.1 | 9.0% | 0.7
CCOC(=O)c1c(NC(=O)C(C)Sc2cn(CCNC(=O)c3ccc(OCC)cc3)c3ccccc23)sc2c1CCC2 (configuration not stated) | ? | 4.5 | -2.5% | . | ? | .
CCc1ccc(OCC(=O)N/N=C(\C)c2ccccc2OC(F)F)cc1 | 16.4µM* | -7.7 | 1.3% | -11.3 | 16.4µM* | 4.1
